# Assay outcomes: PubChem BioAssay, National Center for Advancing Translational Sciences (NCATS)
# D3 antag: D3 dopamine receptor (human) antagonism; P35462; D3R cells, DiscoveRx beta-arrestin luminescence, antagonist mode; hits give low values; max response, negative = inhibition, %; 360,000 compounds, 2.5% hits; AID 652054; in the data active = max response below about -50%; inconclusive = no clear call, values can overlap the other calls
#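 Cells expressing the human receptor were seeded at 1500 cells/well, incubated overnight at 37 degrees C in 5% CO2, then exposed to library compounds with dopamine controls for 90 minutes at 37 degrees C before luminescent detection.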
# Integrin act MD: activators of alpha7 integrin expression for muscular dystrophy; alpha7betagal myoblasts, beta-gal FDG fluorescence, 48 h; 350,000 compounds, 0.064% hits; Potency, µM (highest dose often 38.3 µM), usual class: activators; also: nearly all actives have a fitted effect of over 60% in size
#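 Alpha7betagal+/- myoblasts (passage 13) were plated 16-24 hr, then exposed to compounds (1:260 dilution of DMSO stock) for 48 hours at 37C. After MPER lysis, β-galactosidase reporter activity was read as FDG fluorescence (ex 480/em 540) after 30 minutes.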
# B2AR arrestin: agonists driving beta-arrestin recruitment to human beta2-adrenergic receptor | AID 492947 | Potency, µM (series often up to 46.1 µM), most hits filed as activators | P07550 | 330,000 compounds, 0.02% hits | beta-arrestin recruitment to beta2AR, cell-based reporter; also: nearly all actives have a fitted effect of over 65% in size
# Target sequence (P07550 whole entry, looked up): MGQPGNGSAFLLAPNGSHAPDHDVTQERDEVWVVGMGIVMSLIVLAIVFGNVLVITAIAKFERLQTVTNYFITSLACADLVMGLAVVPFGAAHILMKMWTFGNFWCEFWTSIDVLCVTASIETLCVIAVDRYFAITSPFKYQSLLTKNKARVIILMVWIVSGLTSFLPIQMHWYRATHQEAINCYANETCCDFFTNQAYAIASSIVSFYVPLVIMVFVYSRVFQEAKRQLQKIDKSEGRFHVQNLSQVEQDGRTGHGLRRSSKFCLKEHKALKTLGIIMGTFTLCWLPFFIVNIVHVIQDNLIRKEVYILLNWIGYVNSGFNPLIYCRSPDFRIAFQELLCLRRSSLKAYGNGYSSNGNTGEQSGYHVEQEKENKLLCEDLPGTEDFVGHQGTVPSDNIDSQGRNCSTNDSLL
# D3 ag: D3 dopamine receptor (human) agonism. D3R DiscoveRx beta-arrestin cells, luminescence, 90 min. AID 652048. max activation, %. 410,000 compounds, 0.58% hits. P35462; in the data active = max activation above about 30%
#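 Agonist mode: compounds and dopamine controls were applied to plated cells for 90 min at 37 degrees C after an overnight attachment at 1500 cells/well. Luminescent read-out followed 30 - 60 minutes at room temperature with DiscoveRx detection reagent.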
# mIDH1 inhibitor: human IDH1 R132H inhibition; O75874; IDH1-R132H enzyme, NADPH consumption, diaphorase/resazurin fluorescence; Potency, µM (titrated, usually from 76.6 µM), actives largely listed as inhibitors; 390,000 compounds, 0.093% hits; AID 602179; also: nearly all actives have a fitted effect of over 65% in size
#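 IDH1-R132H (0.5 ug/mL dispensed) in pH 7.5 Tris buffer was preincubated 30 min with compound, then given a substrate mix of 0.016 mM NADPH and 2 mM alpha-KG for 80 min at room temperature; remaining NADPH was read by diaphorase/resazurin fluorescence.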
# Numbers stand for hits; – = inactive; ? = inconclusive; · = no result shown; ! = a repeat was not active; [ ] = remark or other dose. Most compounds without a hit are left out; they make up all but 2.9% or so of the library. Unless noted, calls follow the shape of the dose curve; as a rule, active = well fitted curve in the direction sought with a large enough effect; inconclusive = small, poorly fitted or top-dose-only effect, or another doubt; inactive = no such curve, though single readings can be large; an effect the other way counts as inactive or inconclusive.
SMILES,D3 antag,Integrin act MD,B2AR arrestin,D3 ag,mIDH1 inhibitor
O=C(NCc1cccc(Cl)c1)c1cccn1-c1nnc(N2CCCC2)s1,·,·,·,–,–
Cc1nn(-c2ccc(N3CCOCC3)nn2)c(C)c1CCC(=O)Nc1ccc(F)cc1F,·,·,·,75,–
CC(CN1CCNCC1)(NS(=O)(=O)c1ccccc1)c1ccccc1 (configuration not stated),-71.4,–,–,–,–
CC(C)(C)CC(=O)OCC(=O)[C@@]12OC(C)(C)O[C@@H]1C[C@H]1[C@@H]3CCC4=CC(=O)C=C[C@]4(C)[C@@]3(F)[C@@H](O)C[C@@]12C,·,·,·,–,·
O=S(=O)(c1ccc(OCc2nc3ccccc3s2)c(Cl)c1)N1CCOCC1,-76,–,–,–,–
CC1(C)CC(=O)C=C(NC2=CC3OC(c4ccccc4)OCC3OC2=O)C1 (configuration not stated),-54,–,–,–,–
COc1ccc(-c2csc(Nc3ccccc3)[n+]2Cc2ccccc2)cc1,–,–,–,–,–
O=C(c1ccco1)N1CCN(CC(O)COc2ccc(Br)cc2)CC1 (configuration not stated),–,–,–,35,–
COc1ccc(CNS(=O)(=O)c2ccc(N3CCCCS3(=O)=O)cc2)cc1,·,·,·,–,–
O=C(CCN1C(=O)C2C3C=CC(C4CC34)C2C1=O)Oc1cccc2cccnc12 (configuration not stated),-67.7,–,–,–,–
NC(=O)c1cc(S(=O)(=O)NCC2CCC(C(=O)Nc3cccc(Cl)c3)CC2)cs1 (configuration not stated),·,·,·,–,–
O=C(Oc1ccc(Cl)c2cccnc12)c1cccc([N+](=O)[O-])c1,-72.2,–,–,–,–
O=C(c1cc(C2CC2)nc2ccccc12)N1N=C(C(F)F)CC1(O)C(F)F (configuration not stated),–,–[7.66 µM],–,–,–
O=C(Nc1ccc(C(=O)OCc2cc(=O)n3c4c(sc3n2)CCCC4)cc1)c1ccccc1,·,·,·,–,–
N#CC1=C(N)C2=CCCC[C@H]2[C@H](c2ccccc2)C1(C#N)C#N,–,–,–,–,23.3µM
O=C(C[C@H]1C/C=C\C[C@H](Cc2ccc(F)cc2)C(=O)O[C@@H](c2ccccc2)CNC1=O)N[C@H](CO)Cc1ccccc1,–,–,–,43,–
O=C(CN1CCC(n2nnc3cc(F)ccc32)CC1)NC1CC1,-56.7,–,–,–,–
CC(C)C[C@@H](CNCC(=O)[C@H](CC(C)C)NC(=O)c1[nH]cnc1C(=O)N[C@@H](C)CN)NC(=O)c1nc[nH]c1C(=O)N[C@@H](Cc1ccccc1)C(=O)O,–,–,·,–,–
CC[C@H]1OC(=O)[C@H](C)C(=O)[C@H](C)[C@@H](O[C@@H]2O[C@H](C)C[C@H](N(C)C)[C@H]2O)[C@](C)(OC)C[C@@H](C)C(=O)[C@H](C)[C@H]2N(CCCCn3cnc(-c4cccnc4)c3)C(=O)O[C@]12C,·,·,·,–,·
Cc1cc(Cl)c(OCCOCCN2CCN(C)CC2)c(Br)c1,–,–,–,–,–
COc1ccc(CCN2C(=O)c3[nH]nc(-c4ccccc4O)c3C2c2ccc(OC)c(OC)c2)cc1 (configuration not stated),·,·,·,–,–
COc1cc(OC)cc(-c2c(-c3cccs3)c3cc(-c4ccc5[nH]ccc5c4)ccc3n2C)c1,–,–,–,39,–
CCCc1nc2c(=O)n(C)c(=O)nc-2n(C)n1,-61,–,–,–,–
c1ccc(SCCN2CCN(c3ccccc3)CC2)cc1,-102.9,?,–,–,–
CCOC(=O)C1CCN(C(=O)C2CCN(C3=NS(=O)(=O)C(c4ccc(C)cc4)=C3CC)CC2)CC1,·,·,·,–,–
SMILES,D3 antag,Integrin act MD,B2AR arrestin,D3 ag,mIDH1 inhibitor
CCOC(=O)c1c(C)[nH]c(CCC(=O)NCc2ccc(CC)cc2)c1C,·,·,·,–,–
CC1Cc2ccccc2N1c1ncnc(N)c1[N+](=O)[O-] (configuration not stated),–,?,–,–,–
Cc1occc1C(=O)N/N=C/c1sc(N2CCOCC2)nc1-c1ccccc1,-54,?,–,–,–
CCOc1ccc(CCNC(=O)C2CCCN(c3nnc(C)c4c(C)n(-c5ccccc5)nc34)C2)cc1 (configuration not stated),·,·,·,–,–
CN1C(=O)CC(C)(c2ccccc2)C1=O (configuration not stated),·,·,·,–,·
CCOc1ccc(CC(=O)Nc2ccc3nc(N4CCCCC4)cc(C)c3c2)cc1OCC,·,·,·,–,–
O=C(CCC1COc2ccccc2O1)Nc1ccc(Cl)cn1 (configuration not stated),-52,–,–,–,–
CC(C)C[C@@H](CNCC(=O)[C@H](CC(=O)O)NC(=O)c1[nH]cnc1C(=O)N[C@H](CN)CC(C)C)NC(=O)c1nc[nH]c1C(=O)N[C@@H](Cc1ccccc1)C(=O)O,-72,–,·,–,–
